Measured values reported in the supplement of paper PMC8728848.
About 410 targets per protein were measured; listed, in parts, are those with the strongest signals and a random draw of the rest.

What was measured:
Experiment in all cases: glycan array binding signal (z-score within array); higher = stronger binding
[1] = test system: Neu5Ac(a2-3)[GalNAc(b1-4)]Gal(b1-4)Glc; details: glycan notation: IUPAC condensed, linker removed
Outline: (§1)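 Columns mapping to the same glycan were averaged after glycan names were converted to IUPAC-condensed notation. The data come from 3228 arrays in the Consortium for Functional Glycomics database, limited to those with an available protein sequence. Binding is reported as a within-array Z-score averaged across arrays of one protein sequence and across linkers.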

[2] = test system: Neu5Ac(a2-3)[GalNAc(b1-4)]Gal(b1-4)GlcNAc; details: glycan notation: IUPAC condensed, linker removed
Outline: as §1

Neu5Ac(a2-3)GalNAc = details: glycan notation: IUPAC condensed, linker removed
Outline: as §1

[3] = test system: Neu5Ac(a2-3)[GalNAc(b1-4)]Gal(b1-4)GlcNAc(b1-3)GalNAc; details: glycan notation: IUPAC condensed, linker removed
Outline: as §1

[4] = test system: Neu5Ac(a2-3)Gal6S(b1-4)[Fuc(a1-3)]GlcNAc; details: glycan notation: IUPAC condensed, linker removed
Outline: as §1

[5] = test system: Neu5Ac(a2-3)GalNAc(b1-4)GlcNAc; details: glycan notation: IUPAC condensed, linker removed
Outline: as §1

[6] = test system: Neu5Ac(a2-6)Gal(b1-3)GlcNAc(b1-3)[Gal(b1-4)GlcNAc(b1-6)]Gal(b1-4)Glc; details: glycan notation: IUPAC condensed, linker removed; mutation: R125K
Outline: as §1

Neu5Ac(a2-3)Gal = details: glycan notation: IUPAC condensed, linker removed
Outline: as §1

[7] = test system: Neu5Ac(a2-3)[Neu5Ac(a2-6)]GalNAc; details: glycan notation: IUPAC condensed, linker removed
Outline: as §1

[8] = test system: Neu5Ac(a2-6)Gal(b1-4)GlcNAc(b1-2)Man(a1-3)[Gal(b1-4)GlcNAc(b1-2)Man(a1-6)]Man(b1-4)GlcNAc(b1-4)GlcNAc; details: glycan notation: IUPAC condensed, linker removed
Outline: as §1

Sequence of C3b (Homo sapiens), P01024 (P01024 23-667): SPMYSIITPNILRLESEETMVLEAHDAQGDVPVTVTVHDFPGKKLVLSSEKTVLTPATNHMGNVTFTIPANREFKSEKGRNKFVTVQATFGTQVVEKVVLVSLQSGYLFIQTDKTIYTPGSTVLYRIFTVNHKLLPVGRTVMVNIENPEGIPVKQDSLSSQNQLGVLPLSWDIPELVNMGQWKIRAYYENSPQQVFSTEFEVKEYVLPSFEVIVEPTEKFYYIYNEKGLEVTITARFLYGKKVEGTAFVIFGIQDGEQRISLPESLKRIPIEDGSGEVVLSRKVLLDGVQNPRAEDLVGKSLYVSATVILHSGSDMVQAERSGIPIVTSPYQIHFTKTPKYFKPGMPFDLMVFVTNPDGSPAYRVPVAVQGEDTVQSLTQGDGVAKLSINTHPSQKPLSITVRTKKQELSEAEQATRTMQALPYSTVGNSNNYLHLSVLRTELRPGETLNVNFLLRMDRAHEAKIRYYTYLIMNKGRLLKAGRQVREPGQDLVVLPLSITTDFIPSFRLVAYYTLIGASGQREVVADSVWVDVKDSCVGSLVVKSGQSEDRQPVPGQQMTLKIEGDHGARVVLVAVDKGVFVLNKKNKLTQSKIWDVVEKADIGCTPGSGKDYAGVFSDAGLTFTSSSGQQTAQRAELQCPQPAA
Sequence of CHI3L1 (Homo sapiens), P36222 (P36222 whole entry): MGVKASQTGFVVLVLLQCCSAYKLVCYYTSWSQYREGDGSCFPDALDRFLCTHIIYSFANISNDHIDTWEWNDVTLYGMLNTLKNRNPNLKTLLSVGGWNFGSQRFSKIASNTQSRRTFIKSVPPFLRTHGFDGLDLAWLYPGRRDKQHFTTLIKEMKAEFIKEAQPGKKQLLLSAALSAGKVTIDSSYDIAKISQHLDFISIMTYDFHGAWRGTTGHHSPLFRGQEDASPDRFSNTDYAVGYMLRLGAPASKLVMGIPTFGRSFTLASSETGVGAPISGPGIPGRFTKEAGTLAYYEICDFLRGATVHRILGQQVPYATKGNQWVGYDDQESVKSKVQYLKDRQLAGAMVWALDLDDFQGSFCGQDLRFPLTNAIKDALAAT
Sequence of wLAT-1A (Homo sapiens), Q01650 (Q01650 whole entry): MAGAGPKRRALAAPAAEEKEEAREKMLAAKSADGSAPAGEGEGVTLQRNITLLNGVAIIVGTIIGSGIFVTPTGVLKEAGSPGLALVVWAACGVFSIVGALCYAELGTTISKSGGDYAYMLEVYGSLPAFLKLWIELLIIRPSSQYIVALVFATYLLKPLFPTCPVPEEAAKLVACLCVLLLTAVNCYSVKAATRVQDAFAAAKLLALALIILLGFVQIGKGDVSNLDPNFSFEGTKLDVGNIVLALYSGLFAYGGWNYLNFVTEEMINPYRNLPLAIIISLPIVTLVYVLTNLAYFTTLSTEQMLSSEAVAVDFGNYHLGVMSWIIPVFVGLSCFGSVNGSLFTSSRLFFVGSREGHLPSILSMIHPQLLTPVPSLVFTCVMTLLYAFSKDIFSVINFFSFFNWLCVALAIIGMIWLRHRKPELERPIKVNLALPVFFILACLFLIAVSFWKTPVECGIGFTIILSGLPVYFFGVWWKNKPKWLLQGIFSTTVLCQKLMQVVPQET
Sequence of 6RG (Lolium perenne) (chain, as listed by the source): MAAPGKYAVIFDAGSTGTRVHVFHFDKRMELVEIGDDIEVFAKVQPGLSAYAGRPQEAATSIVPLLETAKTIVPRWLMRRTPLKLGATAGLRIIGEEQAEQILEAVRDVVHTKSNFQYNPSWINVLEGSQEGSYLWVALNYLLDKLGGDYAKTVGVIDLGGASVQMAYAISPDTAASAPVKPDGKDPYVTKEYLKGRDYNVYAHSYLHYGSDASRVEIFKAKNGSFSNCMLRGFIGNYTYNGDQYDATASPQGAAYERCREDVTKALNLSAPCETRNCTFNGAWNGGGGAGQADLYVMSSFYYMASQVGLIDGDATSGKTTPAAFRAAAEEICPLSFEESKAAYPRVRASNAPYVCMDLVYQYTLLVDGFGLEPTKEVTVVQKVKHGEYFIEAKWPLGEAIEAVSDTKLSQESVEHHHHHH
Sequence of Neurocan (Homo sapiens), O14594 (O14594 other isoform, or with tags, fused parts or gaps): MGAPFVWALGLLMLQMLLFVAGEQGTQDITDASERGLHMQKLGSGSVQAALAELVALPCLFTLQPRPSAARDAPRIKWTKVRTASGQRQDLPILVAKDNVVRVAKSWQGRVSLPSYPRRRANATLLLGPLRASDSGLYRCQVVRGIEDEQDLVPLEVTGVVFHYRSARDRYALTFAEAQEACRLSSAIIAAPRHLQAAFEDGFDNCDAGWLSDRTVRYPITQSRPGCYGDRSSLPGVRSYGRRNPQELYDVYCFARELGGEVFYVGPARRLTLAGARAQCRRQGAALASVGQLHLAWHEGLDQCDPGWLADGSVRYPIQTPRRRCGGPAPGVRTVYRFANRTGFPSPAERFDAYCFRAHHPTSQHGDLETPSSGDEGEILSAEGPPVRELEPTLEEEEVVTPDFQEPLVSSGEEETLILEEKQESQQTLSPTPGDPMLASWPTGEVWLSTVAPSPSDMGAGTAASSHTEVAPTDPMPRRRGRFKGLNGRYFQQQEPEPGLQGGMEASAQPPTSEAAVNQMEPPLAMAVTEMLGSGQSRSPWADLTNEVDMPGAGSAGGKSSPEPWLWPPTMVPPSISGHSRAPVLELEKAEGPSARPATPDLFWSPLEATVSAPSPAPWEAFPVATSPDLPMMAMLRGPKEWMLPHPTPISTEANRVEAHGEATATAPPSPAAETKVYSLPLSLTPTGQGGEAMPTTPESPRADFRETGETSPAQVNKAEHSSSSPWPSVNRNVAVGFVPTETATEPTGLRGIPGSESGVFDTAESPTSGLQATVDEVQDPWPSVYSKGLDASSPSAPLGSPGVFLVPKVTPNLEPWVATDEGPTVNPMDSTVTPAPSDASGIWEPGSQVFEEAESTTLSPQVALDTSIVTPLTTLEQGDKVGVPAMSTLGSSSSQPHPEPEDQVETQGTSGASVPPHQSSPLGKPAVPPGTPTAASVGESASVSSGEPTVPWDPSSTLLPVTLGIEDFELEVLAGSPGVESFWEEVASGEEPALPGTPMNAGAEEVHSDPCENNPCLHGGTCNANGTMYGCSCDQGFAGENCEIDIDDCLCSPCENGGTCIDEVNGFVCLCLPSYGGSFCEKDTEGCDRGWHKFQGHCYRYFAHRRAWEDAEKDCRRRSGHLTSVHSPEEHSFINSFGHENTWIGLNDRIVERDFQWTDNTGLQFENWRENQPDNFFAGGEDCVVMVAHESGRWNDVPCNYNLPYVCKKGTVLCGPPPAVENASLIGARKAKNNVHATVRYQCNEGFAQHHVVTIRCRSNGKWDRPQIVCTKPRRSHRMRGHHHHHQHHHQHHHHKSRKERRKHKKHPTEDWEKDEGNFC
Sequence of Regenerating Gene IV (Homo sapiens), Q9BYZ8 (Q9BYZ8 whole entry, looked up): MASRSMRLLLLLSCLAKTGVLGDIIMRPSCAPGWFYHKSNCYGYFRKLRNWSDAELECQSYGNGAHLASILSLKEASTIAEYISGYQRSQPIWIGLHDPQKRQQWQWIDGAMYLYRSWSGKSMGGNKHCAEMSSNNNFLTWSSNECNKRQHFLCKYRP
Sequence of PILRb (Mus musculus), Q2YSF2 (Q2YSF2 entry or part of it): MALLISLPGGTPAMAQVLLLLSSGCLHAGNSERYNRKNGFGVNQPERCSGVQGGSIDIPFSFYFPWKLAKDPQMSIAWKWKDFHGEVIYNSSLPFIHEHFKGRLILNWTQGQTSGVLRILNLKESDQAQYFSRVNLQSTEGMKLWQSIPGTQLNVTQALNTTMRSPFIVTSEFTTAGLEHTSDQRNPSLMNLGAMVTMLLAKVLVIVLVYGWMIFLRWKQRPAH
Sequence of 6RG (Lolium perenne), B9U140 (B9U140 entry or part of it): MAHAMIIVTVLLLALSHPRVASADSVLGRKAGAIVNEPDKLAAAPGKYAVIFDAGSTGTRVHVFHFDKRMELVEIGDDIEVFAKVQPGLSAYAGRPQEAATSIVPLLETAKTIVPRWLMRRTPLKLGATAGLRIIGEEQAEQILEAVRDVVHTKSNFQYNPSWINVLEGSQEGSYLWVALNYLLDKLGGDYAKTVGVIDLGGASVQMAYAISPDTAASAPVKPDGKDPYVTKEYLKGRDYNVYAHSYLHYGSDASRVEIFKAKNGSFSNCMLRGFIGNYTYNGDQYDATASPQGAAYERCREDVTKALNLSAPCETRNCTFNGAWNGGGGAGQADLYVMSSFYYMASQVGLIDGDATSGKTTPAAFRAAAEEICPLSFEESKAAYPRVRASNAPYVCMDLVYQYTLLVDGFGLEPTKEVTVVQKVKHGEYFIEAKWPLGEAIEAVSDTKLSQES

Question: “Regenerating Gene IV (Homo sapiens), Q9BYZ8” was tested. Which “glycan array binding signal (z-score)” value [1] did it give?
Answer: Its value is 0.356.

Question: For PILRb (Mus musculus), Q2YSF2, which “glycan array binding signal (z-score)” value [2] is on record?
Answer: Its value is -0.329.

Question: MpAFP RI GFP (Marinomonas primoryensis) was tested. Which “glycan array binding signal (z-score)” value (Neu5Ac(a2-3)GalNAc) did it give?
Answer: Its value is 2.97.

Question: Neurocan (Homo sapiens), O14594 was tested. Which “glycan array binding signal (z-score)” value [3] did it give?
Answer: Its value is -0.87.

Question: Siglec-8 (Homo sapiens), Q9NYZ4 was tested. Which “glycan array binding signal (z-score)” value [4] did it give?
Answer: Its value is 15.

Question: What about the “glycan array binding signal (z-score)” value [5] of the same substance?
Answer: Its value is -0.069.

Question: And the “glycan array binding signal (z-score)” value [6]?
Answer: The value was -0.472.

Question: For 6RG (Lolium perenne), which “glycan array binding signal (z-score)” value (Neu5Ac(a2-3)Gal) is on record?
Answer: Its value is -0.339.

Question: What about the “glycan array binding signal (z-score)” value [7] of the same substance?
Answer: Its value is -0.349.

Question: With C3b (Homo sapiens), P01024 as the substance, how does the “glycan array binding signal (z-score)” value [5] read?
Answer: Its value is 1.01.

Question: What about the “glycan array binding signal (z-score)” value [2] of the same substance?
Answer: Its value is -0.304.

Question: And the “glycan array binding signal (z-score)” value [8]?
Answer: The value was -0.286.

Question: Which “glycan array binding signal (z-score)” value [7] does the source give for 6RG (Lolium perenne), B9U140 here?
Answer: The value was -0.334.

Question: With CHI3L1 (Homo sapiens), P36222 as the substance, how does the “glycan array binding signal (z-score)” value [4] read?
Answer: Its value is -0.117.

Question: What about the “glycan array binding signal (z-score)” value (Neu5Ac(a2-3)GalNAc) of the same substance?
Answer: Its value is -0.131.

Question: What does the source list for wLAT-1A (Homo sapiens), Q01650?
Answer: glycan array binding signal (z-score) [7]: 0.503; glycan array binding signal (z-score) [8]: -0.898
